High-throughput results from PubChem.
Sampled rows, rich in hits. Any-hit rate of the full collection: about 3.7%.
PLK1 PBD block – PLK1 (human) polo-box domain binding inhibition; P53350; Plk1 PBD binding of FITC phosphopeptide, fluorescence polarization; Potency, µM, for inactives: max response, negative = inhibition, most hits filed as inhibitors; 360,000 tested, 2.8% active; also: potency is read from the fitted curve at half-maximal effect; series mostly up to about 57 µM; % is scaled to controls: 0 for no effect and ±100 for the full control effect; nearly all actives have a fitted effect of over 65% in size
PI5P4Ka inh – PI5P4K alpha (human) kinase inhibition; P48426; PI5P4Kalpha enzyme, ADP-Glo luminescence, 60 min; active compounds read low; max response, %; 330,000 tested, 1.2% active; AID 652105; active = max response of -50% or lower; inconclusive = between -30% and -50%; inactive = -30% or higher; also: value at the top dose of about 77 µM; % is scaled to controls: 0 for no effect and ±100 for the full control effect
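Compounds were pin-transferred onto PI5P4Kalpha and substrate in HEPES pH 7.4 buffer with EGTA, CHAPS and 5% DMSO. ATP (5 microM final) started the reaction, which ran 60 minutes at room temperature before ADP-Glo detection.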
WRN helicase inh – blocks human WRN helicase; Q14191; AID 651768; WRN helicase unwinding, fluorescent forked duplex, kinetic; Potency, µM (top dose mostly 114 µM), for inactives: at the top dose activity change, negative = inhibition, hits mostly inhibitors; 360,000 tested, 0.46% active; also: potency is read from the fitted curve at half-maximal effect; % is scaled to controls: 0 for no effect and ±100 for the full control effect; nearly all actives have a fitted effect of over 55% in size
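Fluorescence dequenching readout, ex 525 nm/em 598 nm, kinetic mode: forked duplex DNA (100 nM final) with adjacent fluorophore and quencher unwound by WRN (20 nM final) with 2 mM ATP. Compound preincubation 15 min, room temperature.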
TCR act – activators of T cell receptors | AID 504894 | primary human leukocytes, anti-CD3, IL-2 HTRF, 48 h | Potency, µM (series often up to 9.22 µM), without a hit: at the highest dose activation of IL-2 secretion, actives largely listed as activators | 330,000 tested, under 10 active; also: % of control where 0% means no effect
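TCR engagement came from a-CD3 beads alone, with compounds added to primary human leukocytes for 48 hr. Secreted IL-2 bridged europium cryptate- and d2-labelled anti-IL-2 antibodies, giving FRET emission at 665nm after 320nm excitation.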
VDR inh – inhibitors of human vitamin D receptor; P11473; VDR-SRC2-3 peptide fluorescence polarization, 2 h; Potency, µM, for inactives: max response, negative = inhibition, hits mostly inhibitors; 400,000 tested, 0.93% active; also: potency is read from the fitted curve at half-maximal effect; % is scaled to controls: 0 for no effect and ±100 for the full control effect
Target sequence (P11473 whole entry, looked up): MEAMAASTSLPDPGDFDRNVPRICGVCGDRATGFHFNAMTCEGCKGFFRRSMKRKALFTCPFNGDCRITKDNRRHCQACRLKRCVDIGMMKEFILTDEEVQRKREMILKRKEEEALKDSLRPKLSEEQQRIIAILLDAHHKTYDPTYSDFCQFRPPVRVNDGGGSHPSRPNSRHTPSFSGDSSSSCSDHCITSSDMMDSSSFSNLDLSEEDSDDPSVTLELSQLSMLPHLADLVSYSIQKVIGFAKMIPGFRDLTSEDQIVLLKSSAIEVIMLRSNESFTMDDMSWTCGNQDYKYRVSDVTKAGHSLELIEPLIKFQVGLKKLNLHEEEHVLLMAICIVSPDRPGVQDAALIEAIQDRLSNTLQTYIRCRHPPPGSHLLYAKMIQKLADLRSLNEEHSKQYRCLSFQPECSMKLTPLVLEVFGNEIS
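Reagent solutions, kept cold and dark, are dispensed first; compounds are then pinned in at 23 nl, plates briefly spun, and incubated 2 h at ambient temperature. Inhibition of VDR–SRC2-3 peptide binding is read by fluorescence polarization.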
FEN1 inhibitor – inhibitors of human flap endonuclease 1 | P39748 | Recombinant FEN1 flap cleavage, fluorescence, 15 min | Potency, µM (top dose mostly 114 µM), without a hit: top-dose activity change, negative = inhibition, usual class: inhibitors | 390,000 tested, 0.35% active; also: potency is read from the fitted curve at half-maximal effect; % is scaled to controls: 0 for no effect and ±100 for the full control effect; nearly all actives have a fitted effect of over 65% in size
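Reaction started by adding substrate (50 nM final) to 10 nM enzyme after 15 min room-temperature compound preincubation. Reads at 0 and 15 min, with data normalized and fitted to a four-parameter Hill equation.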
ADP-Glo interf – interferes with ADP-Glo detection without enzyme present; ADP-Glo detection counter-screen, luciferase luminescence, no enzyme; AID 743285; Potency, µM (top dose mostly 76.9 µM), without a hit: at the top dose activity change, negative = inhibition, actives largely listed as inhibitors; 1,100 tested, under 10 active; shares compounds with PI5P4Ka inh
* = called active by the depositor; [ ] = remark or other dose. Unless noted, calls follow the shape of the dose curve; as a rule, active = well fitted curve in the direction sought with a large enough effect; inconclusive = small, poorly fitted or top-dose-only effect, or another doubt; inactive = no such curve, though single readings can be large; an effect the other way counts as inactive or inconclusive.

For O=C(CN(CC1CCCO1)C(=O)CCC(=O)Nc1nccs1)NCc1ccccc1 (stereo unspecified) the results were PLK1 PBD block -9%, PI5P4Ka inh 0, WRN helicase inh 7%, TCR act -1%[46.1 µM], VDR inh 6% and FEN1 inhibitor 3%.
Screening CN1CCN(c2ncc3nc(-c4cccc(C#N)c4)c(=O)n(C[C@H]4CCCO4)c3n2)CC1 returned VDR inh -22%.
CC(NC(=O)COC(=O)Cc1ccc(Cl)cc1)c1ccccc1 (stereo unspecified) was read as PLK1 PBD block -11%, PI5P4Ka inh 1, WRN helicase inh 4%, TCR act 1%, VDR inh -11% and FEN1 inhibitor -5%.
O=C(Cc1cccs1)Nc1ccc(N2CCOCC2)cc1 was read as PLK1 PBD block -4%, PI5P4Ka inh -53*, WRN helicase inh -21%[57.1 µM], TCR act -3%, VDR inh 10%, FEN1 inhibitor -2% and ADP-Glo interf -8%.
Screening CSC1=NCCN1C(=O)c1ccc(C)cc1 returned PLK1 PBD block 2%, PI5P4Ka inh 1, WRN helicase inh 1%, VDR inh -9% and FEN1 inhibitor 1%.
`CCOc1ccc(NS(=O)(=O)c2ccc(N)cc2)cc1` gave PLK1 PBD block -7%, WRN helicase inh -3%, TCR act -1%, VDR inh -3% and FEN1 inhibitor -9%.
`COc1ccccc1N1CCN(C(=O)c2ccc(C(C)(C)C)cc2)CC1` gave PLK1 PBD block 2.7µM*, PI5P4Ka inh -62*, WRN helicase inh 50µM*, TCR act 6%, VDR inh inconclusive, FEN1 inhibitor 6% and ADP-Glo interf -6%.
Screening S=C(NCc1ccccc1)N1CCc2ccccc2C1 returned PLK1 PBD block -6%, PI5P4Ka inh -93*, WRN helicase inh -5%, TCR act 4%, VDR inh -6%, FEN1 inhibitor 0% and ADP-Glo interf 6%.
Screening O=C(CSC1=NCCS1)NCc1ccco1 returned PLK1 PBD block 3µM*, PI5P4Ka inh -54*, WRN helicase inh 3%, TCR act -119%, VDR inh 20µM*, FEN1 inhibitor 1% and ADP-Glo interf 1%.
`CN(Cc1ccc(O)cc1)C1CCCCC1` gave PLK1 PBD block -7%, WRN helicase inh -4%, TCR act -1%, VDR inh 0% and FEN1 inhibitor 8%.
For O=C(Cn1cnc2scc(-c3ccccc3)c2c1=O)NCc1ccco1 the results were PLK1 PBD block -7%, PI5P4Ka inh -66*, WRN helicase inh -19%, TCR act 1%, VDR inh -1%, FEN1 inhibitor 5% and ADP-Glo interf -7%.
`COc1ccc(CCc2nnc(CCC(=O)NCC3CCCO3)o2)cc1` (stereo unspecified) gave PLK1 PBD block -4%, PI5P4Ka inh 6, WRN helicase inh -7%, TCR act 1%, VDR inh 1% and FEN1 inhibitor 29%.
`O=C(c1ccc(-c2ccc([N+](=O)[O-])cc2)o1)N1CCN(S(=O)(=O)c2cccs2)CC1` gave PLK1 PBD block 0%, PI5P4Ka inh -51*, WRN helicase inh -17%, TCR act 1%, VDR inh -2%, FEN1 inhibitor -4% and ADP-Glo interf -9%.
Cc1csc(NC(=O)CSc2nc3sc(C)c(C)c3c(=O)[nH]2)n1 was read as PLK1 PBD block 2.4µM*, PI5P4Ka inh -57*, WRN helicase inh -18%, TCR act -9%, VDR inh inconclusive, FEN1 inhibitor -11% and ADP-Glo interf -1%.
Screening N#Cc1c(SCC(=O)Nc2nc3ccccc3s2)sc2c(O)cc(=O)[nH]c12 returned PLK1 PBD block 24µM*, PI5P4Ka inh -78*, WRN helicase inh 40µM*, TCR act 1%, VDR inh -12%, FEN1 inhibitor 18µM* and ADP-Glo interf -3%.
For Nc1nc(Nc2cccc(Cl)c2)nc(NCc2ccco2)c1[N+](=O)[O-] the results were PLK1 PBD block -6%, PI5P4Ka inh -54*, WRN helicase inh inconclusive, TCR act 2%, VDR inh -17%, FEN1 inhibitor -8% and ADP-Glo interf -2%.
Screening O=c1[nH]c(SCc2ccccc2)ncc1S(=O)(=O)c1ccccc1 returned VDR inh 9% and FEN1 inhibitor 3%.
`COc1ccc(-n2c(C)cc(/C=C3\C(=O)NN(c4ccccc4)C3=O)c2C)cc1` gave PLK1 PBD block -16%, PI5P4Ka inh -22, WRN helicase inh -2%, TCR act 0%[46.1 µM], VDR inh -2% and FEN1 inhibitor -2%.
Screening CCOc1ccc(CCNC(=O)Cn2nc(C)n3c(cc4occc43)c2=O)cc1OCC returned VDR inh 17% and FEN1 inhibitor -3%.
Screening CCN1CCc2c(sc(NC(=O)Cc3ccccc3)c2C(N)=O)C1 returned PLK1 PBD block -10%, PI5P4Ka inh -1, WRN helicase inh 1%, TCR act 3%, VDR inh 0% and FEN1 inhibitor -37%.
For Cc1cc(C=Nc2ccc(/C=C/c3ccnc4ccccc34)cc2)ccc1N(C)C the results were FEN1 inhibitor -5%.
`C1=C(c2ccc(-c3ccccc3)cc2)Nc2ncnn2C1c1ccco1` (stereo unspecified) gave PLK1 PBD block 4.7µM*, PI5P4Ka inh -56*, WRN helicase inh -25%, TCR act -10%, VDR inh 1%, FEN1 inhibitor -3% and ADP-Glo interf -11%.
CCN1CCN(Cc2ccc(NC(=O)c3ccc(C)c(NC(=O)c4cc(-c5ccc(Br)cc5)n[nH]4)c3)cc2C(F)(F)F)CC1 was read as PLK1 PBD block -20%, PI5P4Ka inh -57*, WRN helicase inh 4%, TCR act 9%, VDR inh 7%, FEN1 inhibitor -1% and ADP-Glo interf 0%.
For COC(=O)CNC(=O)C1Cc2ccccc2CN1S(=O)(=O)c1cccs1 (stereo unspecified) the results were PLK1 PBD block 1%, PI5P4Ka inh -5, WRN helicase inh -4%[11.6 µM], TCR act -12%, VDR inh -7%, FEN1 inhibitor -5% and ADP-Glo interf -4%.
For O=c1cc(O)c2sc(Nc3ccc(F)cc3)nc2[nH]1 the results were PLK1 PBD block -11%, PI5P4Ka inh -83*, WRN helicase inh -10%, TCR act 3%[46.1 µM], VDR inh -5%, FEN1 inhibitor -4% and ADP-Glo interf 2%.
O=C(Nc1ccc(Cl)cc1)Nc1ccccc1CC[N+](=O)[O-] was read as PLK1 PBD block 3.4µM*, PI5P4Ka inh -79*, WRN helicase inh -36%, TCR act 3%, VDR inh inconclusive, FEN1 inhibitor -14% and ADP-Glo interf -3%.
